PubChem BioAssay (EPA / NIEHS)
The source made the active and inactive calls. How the source made its calls: active means hit-call score of the fitted dose curve at least 0.9, where 1 is the maximum; inactive means score below 0.9.

These compounds were tested on Cytochrome P450 3A7 (Homo sapiens) (UniProt P24462) (assay: LTEA_HepaRG_CYP3A7: Life Technologies and Expression Analysis (LTEA) Assay for CYP3A7 using HepaRG (AID 2283492)). Conditions: mRNA level, 48 h; actives raise or lower the signal.
Cytochrome P450 3A7 (Homo sapiens), sequence (P24462 whole entry, looked up): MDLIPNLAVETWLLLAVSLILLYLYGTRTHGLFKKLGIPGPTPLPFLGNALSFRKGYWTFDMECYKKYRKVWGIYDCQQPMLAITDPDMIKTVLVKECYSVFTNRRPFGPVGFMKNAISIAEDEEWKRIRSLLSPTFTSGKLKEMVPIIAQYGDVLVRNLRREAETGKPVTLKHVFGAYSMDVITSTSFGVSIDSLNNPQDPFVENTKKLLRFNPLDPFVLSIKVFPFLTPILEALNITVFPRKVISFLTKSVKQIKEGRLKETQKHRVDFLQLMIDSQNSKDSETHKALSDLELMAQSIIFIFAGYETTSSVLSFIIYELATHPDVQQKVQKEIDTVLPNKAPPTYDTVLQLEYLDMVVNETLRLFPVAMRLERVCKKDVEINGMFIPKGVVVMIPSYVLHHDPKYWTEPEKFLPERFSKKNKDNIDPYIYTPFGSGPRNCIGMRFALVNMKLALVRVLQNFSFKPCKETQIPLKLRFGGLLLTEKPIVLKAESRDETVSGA
Experimental: LTEA_HepaRG is a cell based, multiplexed-readout assay that uses HepaRG, a human liver cell line, with measurements taken at 48 hours after chemical dosing on a 96-well plate.LTEA_HepaRG_CYP3A7 is one of 102 assay component(s) measured in the LTEA HepaRG cell culture assay. It is a marker of NR mediated metabolism/Undifferentiated hepatocyte.Data from the assay component LTEA_HepaRG_CYP3A7 was analyzed into 1 endpoint. This assay endpoint, LTEA_HepaRG_CYP3A7, was analyzed with bidirectional fitting relative to DMSO as the negative control and baseline of activity. Using a type of inducible reporter, measures of mRNA induction for gain or loss-of-signal activity can be used to understand regulation of transcription factor activity. To generalize the intended target to other relatable targets, this assay endpoint is annotated to the cyp intended target family, where the subfamily is xenobiotic metabolism.
A total of 1060 chemcials from the ToxCast library were tested in eight-point concentration-response experiments. Cell culture and cytotoxicity assays were conducted at Thermo Fisher Scientific's Custom Services facility (Madison, WI). A single lot of human HepaRG cells (Thermo Fisher Scientific, Frederick, MD) was used for the cell culture experiments. 96-well format collagen type I coated plates of human HepaRG cells were prepared using established methods. Briefly, cryopreserved HepaRG cells were thawed, plated at a density of approximately 100,000 cells/well in HepaRG Thaw, Plate, and General Purpose media (HPRG770, Thermo Fisher Scientific), and incubated for 48 hours. 0.5% DMSO was selected as vehicle control to balance the requisite need of DMSO in HepaRG cultures to maintain differentiation (for example, baseline metabolism, proportions of hepatocytes vs. cholangiocytes), while enabling further hepatic receptor pathway activation (for example, PXR and CAR) in response to chemical exposure. 48 hours after plating, the culture medium was replaced with HepaRG Serum-Free Incudtion Media. Cells were exposed to each test chemical in duplicate and maintained in CO2 incubators for another 48 hours. Chemical plates were thawed to room temperature and 200x concentrations of treatment groups were prepared. 8-point conentration-reponse curves were made with the highest exposure at 100 uM, followed by half-log dilutions, all in 0.5% DMSO. Each test plate contained variouse controls, induction positive controls (1mM phenobarbital), cytotoxicity positive controls ([…] aflatoxin B1), vehicle controls (0.5% DMSO), and total lysis controls (0.5% DMSO). Cell morphology images were taken using an Essen IncuCyte FLR automated microscope, with six 96-well plates imaged in about 24 minutes. Images were captured and exported and JPEG files. Spent culture media was transfered to black-well plates for the LDH assay, and remaining media was sorted at -80 C for later use. Cells were treated with RLT buffer and frozen until shipped for gene expression analysis. Total RNA was isolated from the cell suspension in 75 uL of Buffer RLT (Qiagen, Germantown, MD 20874) by Quintiles/Expression Analysis (Durham, NC) using a custom isolation procedure. Total RNA from each plate well was transferred to a preamplification plate. Fluidigm's 96.96 Dynamic ArrayTM (Fluidigm, Amsterdam, the Netherlands) technology was used for gene expression analyses by quantitative reverse transcription polymerase chain reaction (qRT-PCR, performed by Quintiles/Expression Analysis, Durham, NC)89. Standard TaqManTM Assays (Applied Biosystems/ThermoFisher Scientific, Foster City, CA) were used to assess the expression of 93 genes selected based on their selectivity and sensitivity to important hepatic receptors known to be modulated by environmental chemicals; importance in human hepatocyte functionality; and hepatotoxicity. […]
With Cc1ccccc1[N+](=O)[O-] the outcome was “inactive”. ClC1=C(Cl)[C@]2(Cl)[C@@H]3[C@@H]4C[C@@H]([C@H]5O[C@@H]45)[C@@H]3[C@@]1(Cl)C2(Cl)Cl was tested, and the outcome was “inactive”. With CCC(C)c1cc([N+](=O)[O-])cc([N+](=O)[O-])c1O (stereo not given) the AC50 was 1.57 µM (active). For C=CC(=O)NCNC(=O)C=C, the outcome was “inactive”. For Oc1ccc(C(c2ccc(O)cc2)(C(F)(F)F)C(F)(F)F)cc1, the outcome was “inactive”. With O=S(=O)(O)C(F)(F)C(F)(F)C(F)(F)C(F)(F)F the outcome was “inactive”. In the case of O=C(NC(=O)c1cc(F)c(F)cc1Cl)Nc1cc(F)ccc1N1CCC(C(=O)O)CC1, the outcome is reported as “inactive”. With CC(c1ccc(O)cc1)(c1ccc(O)cc1)c1ccc(O)cc1 the AC50 was 20.7 µM (active). N#Cc1ccc(N(CC(N)=O)CC(F)(F)F)cc1C(F)(F)F was tested, and the outcome was “inactive”. Cc1cccc([N+](=O)[O-])c1 was tested, and the outcome was “inactive”. In the case of CCSC(=O)N(CC)C1CCCCC1, the outcome is reported as “inactive”. CC(C)(O)C(=O)Nc1ccc([N+](=O)[O-])c(C(F)(F)F)c1 was tested, and the outcome was “inactive”. With O=C(NC(=O)c1c(F)cccc1F)Nc1cc(Cl)c(OC(F)(F)C(F)F)c(Cl)c1 the outcome was “inactive”. With Cc1cccc(C)c1N the outcome was “inactive”. In the case of Cc1cc(O)ccc1Cl, the outcome is reported as “inactive”. COc1ccc(O)c(C(C)(C)C)c1 was tested, and the outcome was “inactive”. CC(C)(c1ccccc1)c1ccc(O)cc1 was tested, and the outcome was “inactive”. In the case of CCCCCCCCCC[N+](C)(C)CCCCCCCCCC, the outcome is reported as “inactive”. In the case of CN(C)CCO, the outcome is reported as “inactive”. In the case of Clc1ccc(C(c2ccccc2Cl)C(Cl)(Cl)Cl)cc1 (stereo not given), the AC50 is reported as 0.41 µM (active). In the case of O=C(O)C(F)(F)C(F)(F)C(F)(F)C(F)(F)C(F)(F)F, the outcome is reported as “inactive”. In the case of ClC1=C(Cl)[C@]2(Cl)[C@@H]3[C@@H](Cl)[C@H]4O[C@H]4[C@@H]3C1(Cl)C2(Cl)Cl, the AC50 is reported as 1.77 µM (active). CC(C)C(=O)OCC(C)(C)C(OC(=O)C(C)C)C(C)C (stereo not given) was tested, and the outcome was “inactive”. With O=C(O)C(F)(F)C(F)(F)C(F)(F)C(F)(F)C(F)(F)C(F)(F)C(F)(F)C(F)(F)C(F)(F)F the AC50 was 80.3 µM (active). c1ccc(-c2ccccc2)cc1 was tested, and the outcome was “inactive”. With CCOCCOC(C)=O the outcome was “inactive”. With CO/C=C(/C(=O)OC)c1ccccc1COc1cccc(C(F)(F)F)n1 the AC50 was 3.4 µM (active). With ClC1=C(Cl)[C@]2(Cl)[C@@H]3[C@H]4C[C@H]([C@@H]5O[C@H]45)[C@@H]3[C@@]1(Cl)C2(Cl)Cl the AC50 was 2.94 µM (active). In the case of O=S(=O)(O)C(F)(F)C(F)(F)C(F)(F)C(F)(F)C(F)(F)C(F)(F)F, the AC50 is reported as 20.9 µM (active). With C=CC(N)=O the outcome was “inactive”. With CCCCCCOC(=O)c1ccccc1C(=O)OCCCCCC the outcome was “inactive”. With Clc1ccc(Cl)cc1 the outcome was “inactive”. Oc1c(Cl)c(Cl)c(Cl)c(Cl)c1Cl was tested, and the AC50 was 4.85 µM (active). With O=NN(c1ccccc1)c1ccccc1 the outcome was “inactive”. With CCCN(CCC)N=O the outcome was “inactive”. With NS(=O)(=O)C(F)(F)C(F)(F)C(F)(F)C(F)(F)C(F)(F)C(F)(F)C(F)(F)C(F)(F)F the AC50 was 7.34 µM (active). With Cc1cc2c3c(c1)C(c1ccccc1)=N[C@@H](NC(=O)c1ccncc1)C(=O)N3CC2 the AC50 was 12.2 µM (active). In the case of C[C@]12CCC(=O)C=C1CC[C@@H]1[C@@H]2CC[C@]2(C)C(=O)CC[C@@H]12, the outcome is reported as “inactive”. With CCOC(=O)C(O)(c1ccc(Cl)cc1)c1ccc(Cl)cc1 the AC50 was 50 µM (active). For CCNc1nc(NC(C)C)nc(SC)n1, the outcome was “inactive”.
